High-throughput results as filed in PubChem BioAssay.
Compounds with a hit are over-represented: about 2.9% of the library has one in this group of screens.
GLP-1R inv ag: qHTS of GLP-1 Receptor Inverse Agonists (Inhibition Mode); Glucagon-like peptide 1 receptor (Homo sapiens), P43220; HEK293 GLP-1R CRE-luciferase, luminescence, 24 h; GLP-1R form is constitutively active; Potency, µM (highest dose often 38.3 µM), inactives show at the highest dose activity change, negative = inhibition, actives largely listed as inhibitors; 410,000 compounds, 1.6% hits; also: potency is read from the fitted curve at half-maximal effect; % is scaled to controls: 0 for no effect and ±100 for the full control effect; nearly all actives have a fitted effect of over 55% in size
Target sequence (P43220 whole entry, looked up): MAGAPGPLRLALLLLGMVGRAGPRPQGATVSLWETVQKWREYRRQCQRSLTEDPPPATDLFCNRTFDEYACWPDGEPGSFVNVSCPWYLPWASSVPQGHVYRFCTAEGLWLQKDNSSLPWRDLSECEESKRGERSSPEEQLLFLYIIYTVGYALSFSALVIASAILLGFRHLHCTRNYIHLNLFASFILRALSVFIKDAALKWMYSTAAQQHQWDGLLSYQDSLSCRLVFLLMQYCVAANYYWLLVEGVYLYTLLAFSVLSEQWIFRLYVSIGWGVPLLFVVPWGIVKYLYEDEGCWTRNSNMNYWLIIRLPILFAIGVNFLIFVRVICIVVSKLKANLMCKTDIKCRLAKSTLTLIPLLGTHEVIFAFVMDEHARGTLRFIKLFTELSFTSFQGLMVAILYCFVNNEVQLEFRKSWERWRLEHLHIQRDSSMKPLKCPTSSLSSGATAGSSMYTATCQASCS
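Constitutively active GLP-1R drives a cAMP-responsive luciferase in stably transfected HEK293 cells; test compounds are added after overnight (12 h) attachment and left 24 hr, and signal loss in luminescence marks inhibition.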
GLP1R cytotox: qHTS of GLP-1 Receptor Inverse Agonists: Cytotox Screen. HEK293 cAMP-luciferase reporter cells, luminescence, 24 h. 410,000 compounds, 0.13% hits. Potency, µM (series often up to 38.3 µM), without a hit: at the highest dose activity change, negative = inhibition, usual class: inhibitors;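 also: loss of luciferase light is scored as toxicity; potency is read from the fitted curve at half-maximal effect; % is scaled to controls: 0 for no effect and ±100 for the full control effect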
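Here, cytotoxicity is scored as loss of luminescence. The MLSMR collection was tested on cells seeded in medium containing 10% Nu serum, with a 24 hr compound exposure preceded by 12 hours of culture.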
GLP-1R agonist: qHTS of GLP-1 Receptor Agonists; Glucagon-like peptide 1 receptor (Homo sapiens), P43220; HEK293 GLP-1R CRE-luciferase, luminescence, 4-6 h; cells express a hypersensitive GLP-1R form; Potency, µM (highest dose often 45.6 µM), without a hit: at the highest dose activation, hits mostly activators; 380,000 compounds, 0.007% hits; AID 624172, 2012; also: potency is read from the fitted curve at half-maximal effect; % of control where 0% means no effect
p53 reactivator: qHTS assay for re-activators of p53 using a Luc reporter | H1299 p53-A138V BP100-luciferase reporter, luminescence, 24 h | Potency, µM (top dose mostly 92.2 µM), inactives show at the highest dose activity change, positive = activation, actives largely listed as activators | 320,000 compounds, 0.063% hits; also: potency is read from the fitted curve at half-maximal effect; % of control where 0% means no effect; nearly all actives have a fitted effect of over 45% in size
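p53-null H1299 cells stably carrying temperature-sensitive p53-A138V and a BP100-luciferase reporter were pinned with compounds (4-point, 1:5 series) and held 24 hrs at 37 deg C. Luminescence was read 10 min after detection reagent.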
ClpP mod: qHTS Assay for Activators of ClpP | AID 651965, 2013 | Potency, µM (highest dose often 57.5 µM), for the others: top-dose activity change, negative = active | 340,000 compounds, 1.9% hits | purified B. subtilis ClpP, FRET peptide cleavage, 20 min | ATP-dependent Clp protease proteolytic subunit (Bacillus subtilis (strain 168)), P80244; active = well fitted falling curve with a large enough effect; inconclusive = small, poorly fitted or top-dose-only effect; inactive = no such curve, though single readings can be large or run the other way; also: potency is read from the fitted curve at half-maximal effect; the source files actives as falling curves though it sought activators and does not explain the sign; nearly all actives have a fitted effect of over 65% in size
Target sequence (P80244 whole entry, looked up): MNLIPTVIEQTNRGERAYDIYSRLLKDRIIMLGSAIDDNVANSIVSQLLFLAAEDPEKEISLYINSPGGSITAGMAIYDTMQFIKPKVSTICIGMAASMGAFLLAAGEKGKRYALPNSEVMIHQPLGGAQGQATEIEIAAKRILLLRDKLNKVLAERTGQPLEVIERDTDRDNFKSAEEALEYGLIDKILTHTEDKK
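Purified B. subtilis ClpP, 10 microg/mL final in Tris/HCl pH8 with KCl, BSA, glycerol and Tween-20, cleaved an Abz/nitrotyrosine-quenched decapeptide. Fluorescence (ex 320, em 430) was read at 0 and 20 min at room temperature. Delta was normalized to 5.8 microM ADEP and DMSO/no-enzyme controls.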
LDHA block: qHTS assay for inhibitors of human lactate dehydrogenase; purified LDHA, NADH/diaphorase-resazurin fluorescence; stronger effect = lower value; activity change, % (values are at about 110 or 230 µM); 480,000 compounds, 0.15% hits; AID 1347041, 2019; in the data active = activity change below about -30%; inconclusive = mostly about -25% to -30%;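 also: plate controls were DMSO wells for no effect and wells without enzyme for full effect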
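Human LDH5 at 2 nM final in Tris HCl pH 7.4 with 0.06 mM NADH and 0.2 mM pyruvate, reacted 5 minutes at room temperature. Remaining NADH coupled via diaphorase/resazurin; resorufin fluorescence read at 0 and 20 minutes, normalized to enzyme-free and DMSO wells.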
An asterisk follows results filed as active; i = inactive; ? = inconclusive; / = not tested or not shown; ! = repeats disagree. Unless noted, calls follow the shape of the dose curve; as a rule, active = well fitted curve in the direction sought with a large enough effect; inconclusive = small, poorly fitted or top-dose-only effect, or another doubt; inactive = no such curve, though single readings can be large; an effect the other way counts as inactive or inconclusive.

SMILES	GLP-1R inv ag	GLP1R cytotox	GLP-1R agonist	p53 reactivator	ClpP mod	LDHA block
C/C(CC(=O)Nc1ccc(Cl)cc1Cl)=N\NC(=O)c1ccncc1	-19%	-9%	2%	-1%	0%	0
COc1ccc(-n2cc(-c3ccccc3)[nH]c2=S)cc1	21%	19%	2%	?	14µM*	-5
CCOC(=O)C1=C(NC(=S)NC(=O)c2ccccc2)c2ccccc2CC1(C)CC (configuration not stated)	5µM*	11µM*	-2%	-2%	-26%	-1
CCCCNC(=O)c1sc2nc(C)cc(COC)c2c1-n1cccc1	8.9µM*	-19%	-6%	0%	6%	1
Cc1cc(NC(=O)C2CC(=O)N(c3ccccc3C)C2)no1 (configuration not stated)	15%	-2%	1%	16%	/	-4
Cc1cc(O)cc2c1C1CCC3(C)C(O)CCC3C1C=C2 (configuration not stated)	-8%	-17%	18%	/	/	22
CCN(CC)C(=O)/C(=C/c1ccc(F)cc1)NC(C)=O	-15%	-6%	1%	-8%	1%	-5
COC(=O)c1[nH]c2cccc(OC)c2c1NC(=O)CN1CCOCC1	2%	-5%	-7%	-2%	18µM*	1
O=c1[nH]c2ccccc2cc1-c1noc(-c2cccnc2)n1	-10%	6%	-3%	21%	32µM*	1
CCc1nnc(NS(=O)(=O)c2ccc(NC(=O)c3ccccc3)cc2)s1	9%	6%	-7%	8%	0%	-6
O=C(NCCc1ccccc1F)c1ccc2c(c1)OCCO2	0.89µM*	15%	-3%	-20%	/	-6
c1ccc(Cc2nnc3sc(-c4ccccn4)nn23)cc1	62%	5%	28%	?	0%	1
O=C(Cc1cccs1)N=Nc1c(O)[nH]c2ccccc12	15%	0%	-5%	15%	1%	-1
CCOc1ccc(-n2nc3ccc(NC(=O)COc4ccc(OC)cc4)cc3n2)cc1	-29%	1%	/	/	4%	-12
COc1ccc(COCC(O)CN2CCc3ccccc3C2)cc1OC (configuration not stated)	-25%	2%	3%	-2%	28µM*	-5
O=C(N/N=C(\CC(=O)c1cccs1)C(F)(F)F)c1cccnc1	2.2µM*	3%	4%	1%	0%	-4
COc1ccc(CC(=O)Nc2ccc3nc(Nc4ccc(OC)cc4)cc(C)c3c2)cc1	-23%	-6%	-4%	/	4%	0
CC12CCC=CC1=C(C=O)C1C2CCC2(C)C(O)CCC12 (configuration not stated)	11µM*	?	8%	/	/	2
COc1ccc(O)c(/C=N/NC(=S)NCCc2ccccc2)c1	2.2µM*	6%	23%	11%	/	-5
CC1CCc2nc3sc4c(c3c(N)c2C1)CCCC4 (configuration not stated)	?	?	3%	?	-3%	-8
CC1CCCC2(C1)NC(=S)N(c1ccccc1)N2 (configuration not stated)	5µM*	-31%	3%	5%	-1%	6
CCc1ccc(NC(=O)CCc2ccc(CC)o2)cc1	10µM*	-21%	-2%	7%	/	2
Cc1ccc2c(CC(=O)Nc3ccc(S(=O)(=O)N4CCCCC4)cc3)coc2c1	?	-4%	/	/	-5%	-2
Cc1cc(C)cc(OCC(=O)NNC(=O)c2ccccn2)c1	13µM*	?	-1%	?	0%	0
CS(=O)(=O)N(Cc1ccc(C(=O)NN=C2CCCC2)cc1)c1ccccc1	18%	0%	-4%	-2%	-1%	1
SMILES	GLP-1R inv ag	GLP1R cytotox	GLP-1R agonist	p53 reactivator	ClpP mod	LDHA block
COc1ccc(C2CC(c3ccc4ccccc4c3)=NN2C(=O)CSc2ncccn2)cc1 (configuration not stated)	?	-18%	22%	?	22µM*	-3
O=C(Nc1ccc(Cl)c(-c2nc3cc(Cl)ccc3o2)c1)c1cc2ccccc2o1	7%	-1%	/	/	?	-4
O=C(CSc1nc2ccc(NC(=O)CSc3nnnn3-c3ccccc3)cc2s1)Nc1ccccc1	?	10µM*	2%	3%	-2%	-9
COc1ccc(Oc2coc3c(CN(C)C)c(O)ccc3c2=O)cc1	0%	3%	-2%	-6%	28µM*	-2
CCCCOc1ccccc1C1C(C(=O)OC)=CN(CC)C=C1C(=O)OC	?	i	10%	0%	14µM*	1
Cc1ccccc1NC(=O)c1ccc(OCC(=O)Nc2ccccc2F)cc1	-15%	-6%	2%	-3%	-5%	0
FC(F)(F)c1ccncc1-c1nnnn1-c1ccc(Cl)cc1	-14%	7%	-1%	6%	0%	-1
Cc1cccn2c(=O)c3cc(C(=O)NCCN4CCOCC4)c(=N)n(CCCN4CCOCC4)c3nc12	?	-63%	-1%	-3%	/	-3
Cc1ccc(S(=O)(=O)N(Cc2ccccc2)c2ccccc2C(=O)N2CCCCC2)cc1	8.9µM*	?	8%	-6%	/	-8
COc1ccc(-c2ccc(OC)c(OC)c2OC)c(OC)c1OC	?	-28%	0%	/	-1%	-6
CC(=O)c1cccc(NC(=S)NCc2ccccc2)c1	4%	7%	7%	/	0%	-5
O=C(Nc1nnc(SCc2ccc(Cl)cc2)s1)c1ccco1	1%	-1%	-13%	3%	-10%	-8
CC(C)(C)c1ccc(S(=O)(=O)N2CCC(O)(c3ccc(Cl)cc3)CC2)cc1	7.1µM*	-13%	2%	14%	0%	2
O=C(Cc1coc2cc3c(cc12)CCC3)NC1CCCCCCC1	?	0%	0%	9%	1%	3
CC1(C)NC(=O)N(CC(O)CNC23CC4CC(CC(C4)C2)C3)C1=O (configuration not stated)	6%	15%	0%	5%	28µM*	-4
